In PubChem BioAssay AID1159580 (chemical genetic matrix, 2015):
About 2,000 (36%) of roughly 5,500 compounds were called active. Not shown: some 18% with an inconclusive outcome. No stated cut-off is given here; in the data, active means normalized growth mostly below about 0.91 (no sharp cut-off); inconclusive means no clear call, values can overlap the other calls; inactive means mostly above about 0.92. This is one part of the list.

Experiment: chemical genetic growth profiling, strain panel (AID 1159580);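 further: tested at 20 µM; growth read once vehicle control cultures reached saturation at 30 °C; 1 = growth at the plate median or of vehicle wells; lower values mean less growth of the strain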
Settings: S. cerevisiae deletion strains, growth OD

Measured: normalized growth

Cc1c(O)cc(O)c2c(=O)c(-c3ccc(O)cc3)coc12
inactive: locus YBR021W, strain FUR4, hits give low values 1.01 | locus YBR229C, strain ROT2, hits give low values 1 | locus YCL029C, strain bik1, hits give low values 1.02 | locus YDL035C, strain GPR1, hits give low values 1.01 | locus YDL074C, strain BRE1, hits give low values 1.01 | locus YDL101C, strain DUN1, hits give low values 1.01 | locus YDL185W, strain tfp1, hits give low values 1.01 | locus YDL192W, strain arf1, hits give low values 1.02 | locus YDR101C, strain arx1, hits give low values 1 | locus YDR150W, strain NUM1, hits give low values 0.997 | locus YDR162C, strain NBP2, hits give low values 1 | locus YDR318W, strain mcm21, hits give low values 1 | locus YDR388W, hits give low values 1.01 | locus YDR502C, strain sam2, hits give low values 1.01 | locus YEL061C, strain CIN8, hits give low values 0.993 | locus YER110C, hits give low values 1.02 | locus YER155C, strain BEM2, hits give low values 1.01 | locus YER167W, strain BCK2, hits give low values 1 | locus YGL078C, strain dbp3, hits give low values 1.01 | locus YGL086W, strain mad1, hits give low values 1.02 | locus YGL248W, strain PDE1, hits give low values 1 | locus YGR078C, strain PAC10, hits give low values 0.978 | locus YGR135W, strain pre9, hits give low values 1.03 | locus YGR229C, strain SMI1, hits give low values 0.987 | locus YGR252W, strain gcn5, hits give low values 0.983 | locus YHR030C, strain SLT2, hits give low values 1 | locus YHR079C, strain IRE1 (second series), hits give low values 1 | locus YHR094C, strain hxt1, hits give low values 1 | locus YHR129C, strain ARP1, hits give low values 1 | locus YHR200W, strain rpn10, hits give low values 1.01 | locus YIL066C, strain RNR3, hits give low values 0.995 | locus YIL073C, strain SPO22, hits give low values 1.07 | locus YIL125W, strain kgd1, hits give low values 0.996 | locus YIR030C, strain dcg1, hits give low values 1.01 | locus YJL095W, strain BCK1, hits give low values 0.998 | locus YJL134W, strain LCB3, hits give low values 1 | locus YJL168C, strain set2, hits give low values 1 | locus YJL187C, strain SWE1 (second series), hits give low values 0.991 | locus YJR043C, strain POL32, hits give low values 0.997 | locus YJR075W, strain HOC1, hits give low values 0.99 | locus YKL009W, strain mrt4, hits give low values 0.99 | locus YKL068W, hits give low values 1 | locus YKL085W, strain MDH1 (second series), hits give low values 0.994 | locus YKL085W, strain MDH1, hits give low values 0.994 | locus YKL190W, strain CNB1, hits give low values 0.986 | locus YKR001C, strain vps1, hits give low values 0.992 | locus YLR039C, strain RIC1, hits give low values 1.18 | locus YLR058C, strain SHM2, hits give low values 0.993 | locus YLR102C, strain apc9, hits give low values 1.01 | locus YLR262C, strain YPT6, hits give low values 1.21 | locus YLR268W, strain sec22, hits give low values 1.01 | locus YLR330W, strain CHS5, hits give low values 1.01 | locus YLR342W, strain FKS1 (second series), hits give low values 1.02 | locus YLR371W, strain rom2, hits give low values 1.01 | locus YLR418C, strain cdc73, hits give low values 0.95 | locus YML016C, strain PPZ1, hits give low values 1.01 | locus YML032C, strain rad52, hits give low values 0.995 | locus YML124C, strain tub3, hits give low values 1.02 | locus YMR078C, strain ctf18, hits give low values 1.01 | locus YMR223W, strain ubp8, hits give low values 1.01 | locus YMR263W, strain SAP30, hits give low values 0.989 | locus YMR307W, strain GAS1, hits give low values 0.993 | locus YNL067W, strain RPL9B, hits give low values 0.986 | locus YNL153C, strain GIM3, hits give low values 0.979 | locus YNL233W, strain BNI4, hits give low values 0.979 | locus YNL250W, strain rad50, hits give low values 1.01 | locus YNL271C, strain bni1, hits give low values 1.02 | locus YNL298W, strain CLA4, hits give low values 1.01 | locus YNL307C, strain MCK1, hits give low values 1.01 | locus YNR052C, strain pop2, hits give low values 1.01 | locus YOL012C, strain htz1 1.03 | locus YOL147C, strain pex11, hits give low values 0.998 | locus YOR061W, strain CKA2, hits give low values 1 | locus YOR069W, strain VPS5, hits give low values 1.01 | locus YOR136W, strain idh2, hits give low values 0.999 | locus YOR144C, strain elg1, hits give low values 1 | locus YOR184W, strain ser1, hits give low values 0.988 | locus YOR316C, strain cot1, hits give low values 1.02 | locus YPL055C, strain LGE1, hits give low values 0.944 | locus YPR119W, strain clb2, hits give low values 1 | locus YPR141C, strain kar3, hits give low values 1.02 | locus YPR163C, strain tif3, hits give low values 1 | locus YPR167C, strain met16, hits give low values 1.03 | strain wtn01, hits give low values 1.01
